Assay results from the supplement of paper PMC11732987, “Enantioselective OTUD7B fragment discovery through chemoproteomics screening and high-throughput optimisation” (Communications Chemistry, 2025).
A number with no mark means an inactive call.

Biological target: T1, USP42 (UniProt Q9H9J4)
T1 sequence (whole entry): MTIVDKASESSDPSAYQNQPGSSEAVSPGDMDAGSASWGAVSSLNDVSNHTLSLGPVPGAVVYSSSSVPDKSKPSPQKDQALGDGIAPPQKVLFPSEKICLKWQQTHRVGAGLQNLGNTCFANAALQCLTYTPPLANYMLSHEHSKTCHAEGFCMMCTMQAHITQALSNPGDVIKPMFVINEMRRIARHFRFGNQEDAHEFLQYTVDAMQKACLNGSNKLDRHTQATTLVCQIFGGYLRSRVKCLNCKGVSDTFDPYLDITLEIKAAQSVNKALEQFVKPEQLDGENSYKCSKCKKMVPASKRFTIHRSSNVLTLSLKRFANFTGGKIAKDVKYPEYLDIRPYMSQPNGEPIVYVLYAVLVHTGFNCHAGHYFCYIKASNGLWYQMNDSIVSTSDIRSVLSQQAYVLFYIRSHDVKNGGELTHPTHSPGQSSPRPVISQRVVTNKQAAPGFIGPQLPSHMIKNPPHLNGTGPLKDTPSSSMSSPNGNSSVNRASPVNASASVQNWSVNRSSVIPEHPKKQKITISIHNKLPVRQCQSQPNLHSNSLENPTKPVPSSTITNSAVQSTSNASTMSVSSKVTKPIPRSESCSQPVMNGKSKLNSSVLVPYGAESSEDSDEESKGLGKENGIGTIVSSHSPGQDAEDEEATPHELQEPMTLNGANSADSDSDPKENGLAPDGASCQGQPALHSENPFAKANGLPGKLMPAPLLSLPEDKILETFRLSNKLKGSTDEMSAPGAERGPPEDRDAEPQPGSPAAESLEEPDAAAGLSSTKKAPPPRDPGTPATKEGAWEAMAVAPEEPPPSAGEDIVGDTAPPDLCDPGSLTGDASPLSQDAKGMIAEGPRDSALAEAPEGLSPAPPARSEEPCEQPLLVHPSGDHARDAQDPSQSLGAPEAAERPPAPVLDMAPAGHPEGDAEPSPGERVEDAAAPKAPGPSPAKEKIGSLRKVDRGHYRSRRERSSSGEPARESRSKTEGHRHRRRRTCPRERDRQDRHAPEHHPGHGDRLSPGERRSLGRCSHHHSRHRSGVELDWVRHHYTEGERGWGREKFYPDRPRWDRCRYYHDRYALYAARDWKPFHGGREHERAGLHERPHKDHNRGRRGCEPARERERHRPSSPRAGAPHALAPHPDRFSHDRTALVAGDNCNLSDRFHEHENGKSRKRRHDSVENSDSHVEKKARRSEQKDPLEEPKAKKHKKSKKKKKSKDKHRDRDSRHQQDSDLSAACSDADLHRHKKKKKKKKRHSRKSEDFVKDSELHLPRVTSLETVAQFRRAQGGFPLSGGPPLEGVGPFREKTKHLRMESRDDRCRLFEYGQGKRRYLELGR
Assay: log2 ratio of Biotin-Ahx-Ub-VS probe labelling (fragment/DMSO); higher = less target engagement (more negative = stronger competition), active = hit call of the paper (q ≤ 0.05, log2 ratio ≤ -1)
Conditions: compound concentration: 200 uM; treatment time: 3 h
Method in brief: (§1)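 Lysate from HEK293T cells, 495 µg per sample in Tris/CHAPS/IGEPAL buffer with protease inhibitors, was treated for 3 h in triplicate with fragment at 200 µM or vehicle. Biotin-Ahx-Ub-VS was next added at 0.5 µM final for 1 h. The labelled DUBs were enriched with NeutrAvidin, digested with LysC and trypsin, and run by diaPASEF LC-MS/MS, with values given as average log2 fragment/vehicle ratios by unpaired t-test on global-median-normalised Spectronaut quantities of proteins with ≥2 unique peptides.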

SMILES | log2 ratio of Biotin-Ahx-Ub-VS probe labelling
Cl.Cn1ncc2c1CCCC2NC(=O)CCl (stereo unspecified) | 0.564
COCC[C@@H](NC(=O)CCl)c1ccccc1 | 0.331
CN(C(=O)CCl)c1nc2ccccc2s1 | 0.236
O=C(CCl)N1CCC(C(=O)N2CCCCCC2)CC1 | 0.671
O=C(CCl)N1CCOC2(CCC2)CC1 | -0.307
O=C(CCl)NCCC1=CCCCC1 | 0.91
O=C(CCl)N(C1CCCC1)C1CCS(=O)(=O)C1 (stereo unspecified) | 0.228
Cc1noc(N2CCN(C(=O)CCl)CC2)n1.Cl | 0.0551
COc1ccccc1C(C)NC(=O)CCl (stereo unspecified) | -0.0523
O=C(CCl)N(Cc1ccsc1)C1CC1 | -0.0609
O=C(CCl)N1CCC(S(=O)(=O)c2ccc(F)cc2)CC1 | -0.133
Cc1nc(CN2CCN(C(=O)CCl)CC2)cs1 | 0.251
O=C(CCl)N1CC2(CCOCC2)C1 | -0.145

Biological target: USP46 (UniProt P62068)
Sequence (P62068 whole entry): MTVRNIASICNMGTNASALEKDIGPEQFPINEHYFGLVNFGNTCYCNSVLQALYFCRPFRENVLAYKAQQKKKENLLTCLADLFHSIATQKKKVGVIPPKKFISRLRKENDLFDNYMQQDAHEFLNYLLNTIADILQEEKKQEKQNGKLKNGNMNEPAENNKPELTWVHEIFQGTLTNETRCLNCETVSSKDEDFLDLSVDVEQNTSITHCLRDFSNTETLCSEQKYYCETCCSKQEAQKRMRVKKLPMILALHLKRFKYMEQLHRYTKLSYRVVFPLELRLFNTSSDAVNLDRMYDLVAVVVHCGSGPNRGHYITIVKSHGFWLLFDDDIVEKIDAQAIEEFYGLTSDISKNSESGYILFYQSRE
Assay: as above
Conditions: compound concentration: 200 uM; treatment time: 3 h
Method in brief: as §1

SMILES | log2 ratio of Biotin-Ahx-Ub-VS probe labelling
O=C(CCl)Nc1ccc(F)cc1Cl | -0.157
O=C(CCl)Nc1cccc2ncccc12 | 0.096
O=C(CCl)NC(Cn1ccccc1=O)c1ccccc1 (stereo unspecified) | 0.258
Cc1n[nH]c(=O)c2c(NC(=O)CCl)oc(C)c12 | -0.0434
Cc1ccc(-c2nnc(C)[nH]2)c(NC(=O)CCl)c1 | 0.277
Cc1ccc(C)c(Oc2ccc(CNC(=O)CCl)cn2)c1.Cl | 0.00613
Cc1nc(CN2CCCN(C(=O)CCl)CC2)no1.Cl | 0.0734
N#Cc1ccc(CNC(=O)CCl)cc1 | 0.111
CC(C)n1nccc1NC(=O)CCl | 0.0362
CC(NC(=O)CCl)c1ccc2[nH]ncc2c1 (stereo unspecified) | -0.239
Cl.O=C(CN1CCN(C(=O)CCl)CC1)Nc1ccc(F)cc1 | 0.0462
CC(NC(=O)CCl)c1cnn(C2CC2)c1 (stereo unspecified) | -0.113
NC(=O)C(Cc1ccccc1)NC(=O)CCl (stereo unspecified) | 0.0497
O=C(CCl)NC1CCN(C(=O)C2CCCCC2)CC1 | 0.262
Cc1cc(Cl)ccc1NC(=O)CCl | -0.0701
COc1ccc(Cl)cc1NC(=O)CCl | -0.265
O=C(CCl)Nc1nnc(CC(F)(F)F)o1 | 0.083

SMILES | log2 ratio of Biotin-Ahx-Ub-VS probe labelling
O=C(CCl)N(C1=CCCCC1)C1CC1 | -0.1
Cc1ccc(CN(CCO)C(=O)CCl)cc1 | -0.105
CC(NC(=O)CCl)c1cccc2ccccc12 (stereo unspecified) | 0.159
O=C(CCl)N1CCCCC12CCOCC2 | -0.278
Cl.Cn1ncc2c1CCCC2NC(=O)CCl (stereo unspecified) | -0.0969
COCC[C@@H](NC(=O)CCl)c1ccccc1 | 0.164
CN(C(=O)CCl)c1nc2ccccc2s1 | -0.305
O=C(CCl)N1CCC(C(=O)N2CCCCCC2)CC1 | -0.142
O=C(CCl)N1CCOC2(CCC2)CC1 | 0.0174
O=C(CCl)NCCC1=CCCCC1 | -0.0411
O=C(CCl)N(C1CCCC1)C1CCS(=O)(=O)C1 (stereo unspecified) | -0.0761
Cc1noc(N2CCN(C(=O)CCl)CC2)n1.Cl | -0.0466
COc1ccccc1C(C)NC(=O)CCl (stereo unspecified) | -0.0541
O=C(CCl)N(Cc1ccsc1)C1CC1 | 0.201
O=C(CCl)N1CCC(S(=O)(=O)c2ccc(F)cc2)CC1 | -0.0321
Cc1nc(CN2CCN(C(=O)CCl)CC2)cs1 | -0.246
O=C(CCl)N1CC2(CCOCC2)C1 | 0.00462

Biological target: T2, USP47 (UniProt Q96K76)
T2 sequence (whole entry): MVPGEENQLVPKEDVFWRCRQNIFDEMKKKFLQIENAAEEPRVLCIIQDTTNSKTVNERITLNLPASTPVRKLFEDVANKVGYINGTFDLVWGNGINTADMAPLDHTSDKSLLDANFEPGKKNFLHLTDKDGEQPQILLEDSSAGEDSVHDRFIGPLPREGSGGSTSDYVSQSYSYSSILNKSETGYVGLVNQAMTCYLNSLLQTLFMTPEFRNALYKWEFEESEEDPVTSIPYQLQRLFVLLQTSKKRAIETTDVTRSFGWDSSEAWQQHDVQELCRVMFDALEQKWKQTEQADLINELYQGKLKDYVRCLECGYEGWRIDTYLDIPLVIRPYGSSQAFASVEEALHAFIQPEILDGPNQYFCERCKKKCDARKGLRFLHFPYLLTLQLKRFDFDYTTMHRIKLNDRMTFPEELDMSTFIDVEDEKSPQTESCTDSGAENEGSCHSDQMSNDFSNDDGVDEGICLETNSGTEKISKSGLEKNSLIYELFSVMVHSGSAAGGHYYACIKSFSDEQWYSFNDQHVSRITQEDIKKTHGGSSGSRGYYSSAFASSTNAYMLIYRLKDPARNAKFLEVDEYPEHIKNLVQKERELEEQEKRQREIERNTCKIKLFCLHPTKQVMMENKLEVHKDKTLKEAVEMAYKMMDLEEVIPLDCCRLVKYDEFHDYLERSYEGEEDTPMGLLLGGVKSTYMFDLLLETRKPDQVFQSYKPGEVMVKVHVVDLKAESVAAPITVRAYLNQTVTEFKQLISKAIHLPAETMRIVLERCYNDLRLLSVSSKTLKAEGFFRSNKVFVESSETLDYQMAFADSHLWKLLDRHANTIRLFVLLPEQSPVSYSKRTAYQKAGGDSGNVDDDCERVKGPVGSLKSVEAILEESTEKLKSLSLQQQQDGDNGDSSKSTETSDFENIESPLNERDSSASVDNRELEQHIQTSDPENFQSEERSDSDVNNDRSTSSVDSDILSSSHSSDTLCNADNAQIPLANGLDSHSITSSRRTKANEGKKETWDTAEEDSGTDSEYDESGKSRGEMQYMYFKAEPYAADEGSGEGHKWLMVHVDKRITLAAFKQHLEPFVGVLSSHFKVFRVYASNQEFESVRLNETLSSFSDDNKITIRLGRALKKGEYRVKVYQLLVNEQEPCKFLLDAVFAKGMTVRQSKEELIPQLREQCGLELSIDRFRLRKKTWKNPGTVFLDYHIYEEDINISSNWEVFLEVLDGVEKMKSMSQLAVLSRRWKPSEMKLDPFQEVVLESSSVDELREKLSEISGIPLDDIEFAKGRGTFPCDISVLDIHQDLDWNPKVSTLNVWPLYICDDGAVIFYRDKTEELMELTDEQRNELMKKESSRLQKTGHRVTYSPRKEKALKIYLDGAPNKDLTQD
Assay: as above
Conditions: compound concentration: 200 uM; treatment time: 3 h
Method in brief: as §1

SMILES | log2 ratio of Biotin-Ahx-Ub-VS probe labelling
O=C(CCl)Nc1ccc(F)cc1Cl | -1.41 (active)
O=C(CCl)Nc1cccc2ncccc12 | 0.325
O=C(CCl)NC(Cn1ccccc1=O)c1ccccc1 (stereo unspecified) | -0.4
Cc1n[nH]c(=O)c2c(NC(=O)CCl)oc(C)c12 | 0.166
Cc1ccc(-c2nnc(C)[nH]2)c(NC(=O)CCl)c1 | -0.177
Cc1ccc(C)c(Oc2ccc(CNC(=O)CCl)cn2)c1.Cl | -0.424
Cc1nc(CN2CCCN(C(=O)CCl)CC2)no1.Cl | -0.095
N#Cc1ccc(CNC(=O)CCl)cc1 | 0.323
CC(C)n1nccc1NC(=O)CCl | -0.313
CC(NC(=O)CCl)c1ccc2[nH]ncc2c1 (stereo unspecified) | 0.0542
Cl.O=C(CN1CCN(C(=O)CCl)CC1)Nc1ccc(F)cc1 | -0.158
CC(NC(=O)CCl)c1cnn(C2CC2)c1 (stereo unspecified) | -0.514
NC(=O)C(Cc1ccccc1)NC(=O)CCl (stereo unspecified) | -0.239
O=C(CCl)NC1CCN(C(=O)C2CCCCC2)CC1 | 0.301
Cc1cc(Cl)ccc1NC(=O)CCl | -0.176
COc1ccc(Cl)cc1NC(=O)CCl | -0.266
O=C(CCl)Nc1nnc(CC(F)(F)F)o1 | 0.172

SMILES | log2 ratio of Biotin-Ahx-Ub-VS probe labelling
O=C(CCl)N(C1=CCCCC1)C1CC1 | -0.571
Cc1ccc(CN(CCO)C(=O)CCl)cc1 | -0.828
CC(NC(=O)CCl)c1cccc2ccccc12 (stereo unspecified) | -0.308
O=C(CCl)N1CCCCC12CCOCC2 | -0.146
Cl.Cn1ncc2c1CCCC2NC(=O)CCl (stereo unspecified) | -1.12 (active)
COCC[C@@H](NC(=O)CCl)c1ccccc1 | -0.122
CN(C(=O)CCl)c1nc2ccccc2s1 | -0.107
O=C(CCl)N1CCC(C(=O)N2CCCCCC2)CC1 | -0.239
O=C(CCl)N1CCOC2(CCC2)CC1 | -0.785
O=C(CCl)NCCC1=CCCCC1 | -0.145
O=C(CCl)N(C1CCCC1)C1CCS(=O)(=O)C1 (stereo unspecified) | -0.442
Cc1noc(N2CCN(C(=O)CCl)CC2)n1.Cl | -0.329
COc1ccccc1C(C)NC(=O)CCl (stereo unspecified) | -0.334
O=C(CCl)N(Cc1ccsc1)C1CC1 | -0.631
O=C(CCl)N1CCC(S(=O)(=O)c2ccc(F)cc2)CC1 | -0.145
Cc1nc(CN2CCN(C(=O)CCl)CC2)cs1 | -0.236
O=C(CCl)N1CC2(CCOCC2)C1 | 0.0373
